Potency, activity, negative = inhibition and activity change, negative = inhibition data for 12 molecules are collected here from PubChem BioAssay (Tox21).

Values without a mark were called inactive. Records with an inconclusive call do not appear. Activity calls are given as the source filed them. Calls follow the shape of the full dose curve.

The target of assay [1] is Acetylcholinesterase (Homo sapiens) (UniProt P22303). The assay is described as follows: Acetylcholinesterase (AChE) small molecule antagonists: colormetric cell-based qHTS assay (AID 1347395). Also: nearly all actives have a fitted effect of over 30% in size. In a few lines: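 SH-SY5Y cells, plated overnight at 37 C, were exposed to compounds for 30 min at 37 C and 5% CO2. Acetylthiocholine plus DTNB was then added, and thiocholine from endogenous AChE was quantified colorimetrically after 90 min at 37 C.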
Sequence of Acetylcholinesterase (Homo sapiens) (P22303 whole entry, looked up): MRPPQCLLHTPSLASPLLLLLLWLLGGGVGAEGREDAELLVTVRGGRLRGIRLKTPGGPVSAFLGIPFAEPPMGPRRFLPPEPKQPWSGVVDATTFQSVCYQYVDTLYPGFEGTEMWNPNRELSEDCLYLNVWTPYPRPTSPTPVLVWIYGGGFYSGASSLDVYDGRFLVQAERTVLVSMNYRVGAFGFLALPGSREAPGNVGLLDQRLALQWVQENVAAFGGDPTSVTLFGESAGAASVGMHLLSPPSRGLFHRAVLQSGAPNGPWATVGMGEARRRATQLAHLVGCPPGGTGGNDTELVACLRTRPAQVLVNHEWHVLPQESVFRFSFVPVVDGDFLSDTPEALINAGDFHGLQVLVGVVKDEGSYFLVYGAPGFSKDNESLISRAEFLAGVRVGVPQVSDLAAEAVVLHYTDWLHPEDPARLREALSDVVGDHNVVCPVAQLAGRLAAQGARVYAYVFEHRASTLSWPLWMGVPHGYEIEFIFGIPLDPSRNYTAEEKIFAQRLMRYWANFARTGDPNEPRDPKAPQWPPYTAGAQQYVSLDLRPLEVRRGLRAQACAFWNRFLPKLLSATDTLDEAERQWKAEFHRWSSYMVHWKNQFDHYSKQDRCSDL
In general terms: Quantitative high-throughput screening tests each substance at several concentrations.

For assay [2] the target is unchanged. The assay is described as follows: Acetylcholinesterase (AChE) small molecule antagonists: enzyme-based qHTS assay (AID 1347397). Also: nearly all actives have a fitted effect of over 55% in size. The following applies: Potency: AChE enzyme activity inhibition; outcome: AChE enzyme activity inhibition. The gist of the method: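 In this quantitative HTS, compounds from the Tox21 10K collection were preincubated 30 min at ambient temperature with recombinant human AChE dispensed at 50 mU/mL. Hydrolysis of acetylthiocholine was then followed for 10 min by DTNB colour development.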

Assay [3] shares this target. Nature of the assay: Acetylcholinesterase (AChE) small molecule antagonists: fluorescence cell-based qHTS assay (AID 1347398). Also: nearly all actives have a fitted effect of over 50% in size. The following applies: Potency: AChE activity; outcome: AChE activity. The gist of the method: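 Cells (SH-SY5Y) attached overnight, were dosed with compound or DMSO vehicle for 30 min at 37 C, and then incubated 40 min at room temperature with acetylthiocholine and Thiolite Green; green fluorescence indexed AChE activity.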

For assay [4] the target is unchanged. Nature of the assay: Acetylcholinesterase (AChE) small molecule antagonists: enzyme-based qHTS assay with human liver microsomes (AID 1347399). Also: nearly all actives have a fitted effect of over 60% in size. To be noted: Potency: qHTS inhibition; outcome: qHTS inhibition. In a few lines: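 Recombinant human AChE (50 mU/mL in the enzyme mix) and human liver microsomes (0.25 mg/mL final) were preincubated with compound and NADPH (0.25 mg/mL final) for 30 min at 37 C. Acetylthiocholine/DTNB was then added; thiocholine was read colorimetrically after 10 min at room temperature.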
% is scaled to controls: 0 for no effect and ±100 for the full control effect; potency is read from the fitted curve at half-maximal effect.

Take `COCCO`: the Potency result in assay [1], in assay [2], in assay [3] and in assay [4] was “inactive” each time.

For the molecule `O=CC(=O)c1ccccc1`, the Potency in assay [1] was 2 µM (active); in assay [2] it was 5.03 µM (active); in assay [3] it was 0.283 µM (active); in assay [4], 35.6 µM (active).

For `CCCN(CCC)c1c([N+](=O)[O-])cc(C(F)(F)F)c(N)c1[N+](=O)[O-]`, the Potency result in assay [1], in assay [2], in assay [3] and in assay [4] was “inactive” each time.

As for `CC(=O)Nc1ccc(S(=O)(=O)Nc2cc(C)on2)cc1`, the Potency result in assay [1], in assay [2], in assay [3] and in assay [4] was “inactive” in each case.

In the case of `CCCC(=O)OCCc1ccccc1`, the Potency result in assay [1], in assay [2], in assay [3] and in assay [4] was “inactive” each time.

Consider `Cc1ccc(S(=O)(=O)C(I)I)cc1`, for which the Potency entry in assay [1], in assay [2], in assay [3] and in assay [4] was “inactive” each time.

On to `Cc1ccc(O)c([N+](=O)[O-])c1`, for which the Potency entry in assay [1], in assay [2], in assay [3] and in assay [4] was “inactive” throughout.

On to `N=C(N)N1CCc2ccccc2C1`, for which the activity, negative = inhibition in assay [1] is 3.08% [at 10.5 µM]. The activity change, negative = inhibition in assay [2] is 0.139% [at 10.5 µM]; in assay [3], -0.69% [at 10.5 µM]; in assay [4] it was 2.85% [at 10.5 µM].

Regarding `NC(=O)c1ccccc1C(N)=O`, the Potency result in assay [1], in assay [2], in assay [3] and in assay [4] was “inactive” throughout.

With `CCCCCCCC/C=C\CCCCCCCC(=O)OCCCC`, in assay [1], the activity, negative = inhibition was 0.807% [at 23.6 µM]. In addition, the figures for the activity change, negative = inhibition in assay [2], in assay [3] and in assay [4] were 0.806% [at 23.6 µM], -0.0934% [at 23.8 µM] and 0.083% [at 23.6 µM], respectively.

Turning to `CCC(C)COC(=O)CC(C)C` (stereo not drawn), the Potency entry in assay [1], in assay [2], in assay [3] and in assay [4] was “inactive” throughout.

As to `OCCC(F)(F)C(F)(F)C(F)(F)C(F)(F)C(F)(F)C(F)(F)F`, the Potency entry in assay [1], in assay [2], in assay [3] and in assay [4] was “inactive” in each case.
